Publication PMC4336329 (PLoS ONE, 2015)
About 2,200 (0.71%) of roughly 310,000 compounds showed an effect of 50% or more. Effects have a minus sign here. The sample as a whole holds a higher share of strong results than the screen did.

Biological target: human ether-à-go-go-related gene (hERG) potassium channel (human, UniProt Q12809)
Experiment: primary screen, population patch clamp on CHO cells stably expressing hERG; higher = less effect of the substance

human ether-à-go-go-related gene (hERG) potassium channel, sequence (Q12809 whole entry, looked up): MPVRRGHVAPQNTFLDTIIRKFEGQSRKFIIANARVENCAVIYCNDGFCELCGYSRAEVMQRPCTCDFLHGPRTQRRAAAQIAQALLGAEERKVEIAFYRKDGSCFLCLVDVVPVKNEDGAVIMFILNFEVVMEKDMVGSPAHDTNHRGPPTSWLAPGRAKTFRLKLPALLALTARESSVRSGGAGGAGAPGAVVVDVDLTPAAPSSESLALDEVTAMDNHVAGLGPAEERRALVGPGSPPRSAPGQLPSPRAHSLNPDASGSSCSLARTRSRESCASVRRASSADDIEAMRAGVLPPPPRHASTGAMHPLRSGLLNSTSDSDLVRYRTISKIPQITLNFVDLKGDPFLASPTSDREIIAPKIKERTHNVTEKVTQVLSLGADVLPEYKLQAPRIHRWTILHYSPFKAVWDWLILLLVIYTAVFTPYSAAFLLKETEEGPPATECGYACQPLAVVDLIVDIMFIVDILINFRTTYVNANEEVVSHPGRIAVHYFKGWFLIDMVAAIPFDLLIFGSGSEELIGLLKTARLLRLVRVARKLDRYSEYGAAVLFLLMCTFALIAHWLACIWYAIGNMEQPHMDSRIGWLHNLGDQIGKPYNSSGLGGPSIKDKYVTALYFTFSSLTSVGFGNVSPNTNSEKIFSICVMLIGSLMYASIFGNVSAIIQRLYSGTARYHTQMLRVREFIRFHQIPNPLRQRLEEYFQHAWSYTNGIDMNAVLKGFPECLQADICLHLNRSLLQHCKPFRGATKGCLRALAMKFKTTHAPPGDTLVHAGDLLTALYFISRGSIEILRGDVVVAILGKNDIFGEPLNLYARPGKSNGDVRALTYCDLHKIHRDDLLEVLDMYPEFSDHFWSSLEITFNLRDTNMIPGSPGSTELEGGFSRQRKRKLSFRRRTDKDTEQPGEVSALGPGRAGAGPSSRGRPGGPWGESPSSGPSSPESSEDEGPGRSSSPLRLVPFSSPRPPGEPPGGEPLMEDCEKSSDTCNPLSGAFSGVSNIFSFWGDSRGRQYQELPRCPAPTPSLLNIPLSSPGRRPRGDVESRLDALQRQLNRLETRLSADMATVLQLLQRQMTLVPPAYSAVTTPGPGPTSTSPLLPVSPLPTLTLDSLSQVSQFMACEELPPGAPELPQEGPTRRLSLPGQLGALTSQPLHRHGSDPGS

SMILES | hERG current change (%, negative = inhibition) at 1uM
O=C(Nc1ccccc1)N1CCn2c(nc3ccccc32)C1 | -6.18%
CCC(C)(C)n1nnnc1C(c1cc2ccc(OC)cc2[nH]c1=O)N1CCc2ccccc21 (stereo not shown) | 6.76%
Cl.O=C(OC1CCN(CCCl)CC1)C(c1ccccc1)c1ccccc1 | 15.9%
O=C(Nc1ccc(Cl)c(Cl)c1)N(CCCN1CCOCC1)Cc1cccs1 | -41.8%
COc1ccc(CN2CCC(C(=O)c3cccc(Cl)c3)CC2)cc1 | -66.8%
O=C(OCc1ccc([N+](=O)[O-])cc1)c1cc([N+](=O)[O-])ccc1N1CCOCC1 | -67.2%
Cc1ccc(C(=O)N/C(=C\c2sccc2C)C(=O)NCc2ccncc2)cc1 | -1.07%
CC(C)n1c(N2CCN(C(=O)c3cccs3)CC2)nc2ccccc21 | -26.9%
Cc1nnc(NCc2n[nH]c(=O)c3ccccc23)c2ccccc12 | 9.65%
O=C(c1cc2c(ccc3ccccc32)o1)N1CCCCC1 | 14.4%
O=C(CSc1nnc(-c2ccco2)n1Cc1ccccc1)c1ccccc1 | 8.89%
OCCCNc1ncnc2sc3c(c12)CCN(Cc1ccccc1)C3 | 7.54%
CN1CCN(CC(O)COC(c2ccc(Cl)cc2)c2ccc(Cl)cc2)CC1.Cl (stereo not shown) | -47.8%
CC(C)C(OC(=O)c1cccs1)C(=O)NCc1ccco1 (stereo not shown) | 12.2%
CCOC(=O)C1CCN(C(=O)CCS(=O)(=O)c2ccc3c(c2)n(C)c(=O)c(=O)n3C)CC1 | 10.2%
Cc1ccc(CN2CCN(CC(=O)N=Nc3c(O)[nH]c4ccccc34)CC2)cc1 | -75.3%
COc1cc2c(cc1OC)CN(CC(=O)Nc1ccccc1C(=O)NC1CC1)CC2 | -6.04%
Cc1cc2cc3c(=O)[nH]c(=O)[nH]c3nc2cc1C | 12.1%
COc1ccc(C[C@H]2CN3C(=NC[C@@H]3C(C)C)N2CCNC(=O)c2ccc(C)c(Br)c2)cc1 | -66.8%
CCCCCN1C=CC=C/C1=C\C=C(C#N)C#N | -28.2%
O=C(/C=C/c1ccccc1)N(c1ccccn1)C1CCCCC1 | 3.14%
Cc1cccc(C)c1N(CC(=O)N1CCCC1)S(C)(=O)=O | 16.2%

SMILES | hERG current change (%, negative = inhibition) at 1uM
CN(C)C1(CNC(=O)c2ccc(NS(=O)(=O)c3ccc(Cl)c(Cl)c3)cc2)CCCCC1 | -50.9%
O=C(NCCc1ccccc1)c1cnc2ccccn2c1=O | 8.72%
O=C(O)c1ccc2c(c1)C(=O)N(c1cc([N+](=O)[O-])ccn1)C2=O | 10.8%
Cc1csc2nc(CSc3nc4ccccc4o3)c(Br)n12 | 15.9%
CCc1noc(C)c1C(=O)NNC(=O)c1cc(OC)cc(OC)c1 | 9.15%
CC(C)C(NC(=O)OCc1ccccc1)C(=O)OCC(=O)NC1CC1 (stereo not shown) | 11.3%
CCCC[C@@H]1C[C@H]1[C@@H](NC(=O)c1ccco1)c1ccc(Cl)cc1 | 6.22%
CC1CN(CCCCOc2ccc(F)cc2)CC(C)O1.O=C(O)C(=O)O (stereo not shown) | -4.39%
Cc1ccccc1N1CCN(C2CCCN(C(=O)c3ccc(Cl)s3)C2)CC1 (stereo not shown) | 1.61%
O=S1(=O)CCC(NCC2CCCO2)C1 (stereo not shown) | 12.9%
N#Cc1ccccc1OCc1cccc(S(=O)(=O)N2CCOCC2)c1 | 11.3%
O=C(Nc1ccncc1)Nc1cccc(Cl)c1 | 6.49%
CCN(CC)c1ccc(NC(=O)CN2CCN(c3ccccc3F)CC2)cc1 | 7.06%
COc1ccc2c(c1)[nH]c1c(=O)n(CC3CCCO3)cnc12 (stereo not shown) | 14.6%
CCN(CC)CCN(Cc1cc2cc(C)ccc2[nH]c1=O)C(=O)Nc1ccccc1OC | -22.2%
CCOC(=O)C1CCN(CC(O)COCc2ccccc2)CC1.O=C(O)C(=O)O (stereo not shown) | 3.28%
Cc1ccc(-c2ccc(C(=O)NCCCNC(=O)c3cnccn3)o2)cc1Cl | 18.8%
CSc1ccc(CN(C)CC(=O)Nc2c(F)cccc2F)cc1.O=C(O)C(=O)O | 7.89%
Cn1c(-c2ccc(Br)cc2)cnc1NCc1ccc(C#N)cc1.O=C(O)C(=O)O | -77.2%
Cc1ccc(-c2csc(N(CCCN3CCOCC3)C(=O)c3ccco3)n2)cc1.Cl | -4.11%
Cc1cc(N2C3CCC2CC(O)(c2ccc(F)cc2)C3)nc(-c2ccccc2)n1 (stereo not shown) | 9%
